Experimental findings from publication PMC7862700, “An all-to-all approach to the identification of sequence-specific readers for epigenetic DNA modifications on cytosine” are described below.

Assay in all cases: DAPPL (digital affinity profiling via proximity ligation, sequencing); 10 mM Tris-HCl pH 7.5, 50 mM NaCl, 1 mM DTT, 4% glycerol, room temperature, 30 min; GST-TFs on glutathione beads, 16-mer random dsDNA library, 0.1% formaldehyde crosslink after washing; high values mean tight binding
Assay [1] has as its target T1, FLI1 (Homo sapiens, UniProt Q01543 1-452).
T1 sequence: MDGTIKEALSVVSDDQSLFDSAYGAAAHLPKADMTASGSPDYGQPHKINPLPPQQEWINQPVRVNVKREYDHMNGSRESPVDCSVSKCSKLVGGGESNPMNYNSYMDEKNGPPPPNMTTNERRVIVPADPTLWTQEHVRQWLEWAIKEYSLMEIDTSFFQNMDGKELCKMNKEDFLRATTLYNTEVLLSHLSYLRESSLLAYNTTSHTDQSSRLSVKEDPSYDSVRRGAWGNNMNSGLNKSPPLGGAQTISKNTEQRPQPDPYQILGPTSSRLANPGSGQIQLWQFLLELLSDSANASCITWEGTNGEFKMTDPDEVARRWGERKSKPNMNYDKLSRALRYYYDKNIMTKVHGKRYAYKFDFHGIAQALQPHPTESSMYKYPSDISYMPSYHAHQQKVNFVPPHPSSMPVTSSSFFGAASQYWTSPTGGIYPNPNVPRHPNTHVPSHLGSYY
Particulars: protein: recombinant; tags: N-terminal GST; dsDNA, one strand shown. In a few lines: (§1)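 Beads coated with glutathione captured GST-fused human transcription factors that had been expressed in yeast, and the factors were then given DNA barcodes and pooled with a tag-only sample. The pools were incubated with 200 nmole of a random double-stranded 16-mer DNA library in Tris/NaCl/DTT/glycerol buffer for 30 min at room temperature, washed, crosslinked with 0.1% formaldehyde and proximity-ligated with BsaI/T4 ligase at 37 °C for 1 h. PCR amplification and Illumina NextSeq500 sequencing came last. Binding signal is each hexamer's read frequency for a factor divided by its frequency for the tag-only sample.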

The target of assay [2] is T2, ELK1 (Homo sapiens, UniProt P19419 1-428).
T2 sequence: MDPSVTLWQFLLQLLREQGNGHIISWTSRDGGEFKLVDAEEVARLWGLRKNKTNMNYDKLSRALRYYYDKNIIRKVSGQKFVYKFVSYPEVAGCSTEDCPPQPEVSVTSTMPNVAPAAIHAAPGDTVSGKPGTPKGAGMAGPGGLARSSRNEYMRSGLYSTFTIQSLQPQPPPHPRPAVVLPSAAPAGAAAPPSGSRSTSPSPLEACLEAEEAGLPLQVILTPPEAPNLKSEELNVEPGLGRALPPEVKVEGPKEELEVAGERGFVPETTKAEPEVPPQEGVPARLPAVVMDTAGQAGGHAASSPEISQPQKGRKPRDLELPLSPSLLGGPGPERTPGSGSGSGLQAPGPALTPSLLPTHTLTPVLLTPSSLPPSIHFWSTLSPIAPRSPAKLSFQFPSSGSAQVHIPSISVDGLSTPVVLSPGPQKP
Particulars: protein: recombinant; tags: N-terminal GST; dsDNA, one strand shown. A digest of the protocol:
as §1

The target in assay [3] is T3, GABPA (Homo sapiens, UniProt Q06546 1-454).
T3 sequence: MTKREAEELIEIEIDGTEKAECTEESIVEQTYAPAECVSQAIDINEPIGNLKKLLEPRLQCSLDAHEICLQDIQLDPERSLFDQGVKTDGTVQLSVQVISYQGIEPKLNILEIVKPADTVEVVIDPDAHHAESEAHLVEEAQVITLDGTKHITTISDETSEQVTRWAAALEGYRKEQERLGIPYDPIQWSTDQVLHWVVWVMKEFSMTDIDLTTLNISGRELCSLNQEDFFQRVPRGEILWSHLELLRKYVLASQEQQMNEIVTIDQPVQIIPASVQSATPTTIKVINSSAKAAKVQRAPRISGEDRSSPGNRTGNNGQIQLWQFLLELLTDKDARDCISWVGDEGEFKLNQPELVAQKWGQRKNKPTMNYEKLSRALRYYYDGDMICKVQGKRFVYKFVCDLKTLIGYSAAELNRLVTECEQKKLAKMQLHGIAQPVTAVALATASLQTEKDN
The note with it: protein: recombinant; tags: N-terminal GST; dsDNA, one strand shown. In a few lines:
as §1

Assay [4] addresses T4, ERG (Homo sapiens, UniProt P11308 1-479).
T4 sequence: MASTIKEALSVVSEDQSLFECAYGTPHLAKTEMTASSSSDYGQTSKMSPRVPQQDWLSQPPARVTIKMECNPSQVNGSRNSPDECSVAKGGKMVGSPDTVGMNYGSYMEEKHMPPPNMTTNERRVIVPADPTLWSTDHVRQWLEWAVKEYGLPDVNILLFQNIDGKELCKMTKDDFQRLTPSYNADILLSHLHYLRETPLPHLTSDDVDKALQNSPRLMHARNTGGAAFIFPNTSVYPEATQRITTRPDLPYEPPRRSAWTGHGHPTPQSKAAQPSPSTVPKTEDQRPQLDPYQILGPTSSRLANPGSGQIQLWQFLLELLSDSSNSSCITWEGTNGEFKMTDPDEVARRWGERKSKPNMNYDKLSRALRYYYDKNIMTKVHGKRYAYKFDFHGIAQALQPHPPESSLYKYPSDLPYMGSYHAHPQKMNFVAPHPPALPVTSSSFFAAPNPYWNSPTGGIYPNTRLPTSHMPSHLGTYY
The note with it: protein: recombinant; tags: N-terminal GST; dsDNA, one strand shown. A digest of the protocol: as §1

Assay [5] concerns the target ELF1 (Homo sapiens, UniProt P32519 1-619). The note with it: protein: recombinant; tags: N-terminal GST; dsDNA, one strand shown. In a few lines:
as §1

Assay [6] addresses T5, EHF (Homo sapiens, UniProt Q9NZC4 1-300).
T5 sequence: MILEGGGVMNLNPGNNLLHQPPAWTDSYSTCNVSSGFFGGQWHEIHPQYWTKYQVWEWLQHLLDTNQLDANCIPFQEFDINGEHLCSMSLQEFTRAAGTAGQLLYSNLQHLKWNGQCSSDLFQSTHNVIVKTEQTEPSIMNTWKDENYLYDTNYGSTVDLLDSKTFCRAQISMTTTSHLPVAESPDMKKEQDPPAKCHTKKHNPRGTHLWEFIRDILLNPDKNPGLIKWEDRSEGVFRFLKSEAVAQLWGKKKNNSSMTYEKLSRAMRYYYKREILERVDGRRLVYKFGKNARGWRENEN
Particulars: protein: recombinant; tags: N-terminal GST; dsDNA, one strand shown. A digest of the protocol:
as §1

For assay [7], the target named is SPI1 (Homo sapiens, UniProt P17947 1-270). The note with it: protein: recombinant; tags: N-terminal GST; dsDNA, one strand shown. In a few lines: as §1
The target of assay [8] is SPIB (Homo sapiens, UniProt Q01892 1-262). The note with it: protein: recombinant; tags: N-terminal GST; dsDNA, one strand shown. In a few lines: as §1
Assay [9] deals with T6, FEV (Homo sapiens, UniProt Q99581 1-238).
T6 sequence: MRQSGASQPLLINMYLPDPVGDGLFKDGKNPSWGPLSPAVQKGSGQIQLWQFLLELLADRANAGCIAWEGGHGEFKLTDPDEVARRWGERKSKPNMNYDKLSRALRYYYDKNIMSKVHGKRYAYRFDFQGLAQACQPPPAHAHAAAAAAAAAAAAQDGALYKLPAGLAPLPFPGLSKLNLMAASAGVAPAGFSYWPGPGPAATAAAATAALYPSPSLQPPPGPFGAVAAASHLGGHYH
The note with it: protein: recombinant; tags: N-terminal GST; dsDNA, one strand shown. In a few lines: as §1

The target in assay [10] is ETV5 (Homo sapiens, UniProt P41161 1-510). The note with it: protein: recombinant; tags: N-terminal GST; dsDNA, one strand shown. In a few lines: as §1
In assay [11] the target is HSF1 (Homo sapiens, UniProt Q00613 1-529). The note with it: protein: recombinant; tags: N-terminal GST; chain copies: 3; dsDNA, one strand shown. In a few lines: as §1
In assay [12] the target is T7, SPIC (Homo sapiens, UniProt Q8N5J4 1-248).
T7 sequence: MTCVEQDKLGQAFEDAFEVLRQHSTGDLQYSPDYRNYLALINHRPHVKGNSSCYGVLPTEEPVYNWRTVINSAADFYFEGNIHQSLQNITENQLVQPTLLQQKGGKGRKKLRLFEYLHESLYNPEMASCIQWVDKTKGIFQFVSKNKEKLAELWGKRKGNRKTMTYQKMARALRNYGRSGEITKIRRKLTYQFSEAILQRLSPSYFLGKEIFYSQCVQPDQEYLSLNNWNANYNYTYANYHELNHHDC
Particulars: protein: recombinant; tags: N-terminal GST; dsDNA, one strand shown. In a few lines:
as §1

For assay [13], the target named is ELF4 (Homo sapiens, UniProt Q99607 1-663). Particulars: protein: recombinant; tags: N-terminal GST; dsDNA, one strand shown. A digest of the protocol:
as §1

In assay [14] the target is T8, ETV2 (Homo sapiens, UniProt O00321 1-342).
T8 sequence: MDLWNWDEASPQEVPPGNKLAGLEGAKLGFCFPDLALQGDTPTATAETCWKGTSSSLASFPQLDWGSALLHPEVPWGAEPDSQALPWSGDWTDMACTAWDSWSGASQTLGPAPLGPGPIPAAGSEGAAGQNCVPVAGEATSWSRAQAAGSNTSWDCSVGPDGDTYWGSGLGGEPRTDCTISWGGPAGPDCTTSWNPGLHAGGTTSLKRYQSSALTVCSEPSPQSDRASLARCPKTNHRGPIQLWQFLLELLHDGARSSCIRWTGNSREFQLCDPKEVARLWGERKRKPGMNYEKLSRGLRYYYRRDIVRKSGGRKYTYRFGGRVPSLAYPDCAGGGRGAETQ
Particulars: protein: recombinant; tags: N-terminal GST; dsDNA, one strand shown. A digest of the protocol:
as §1

Assay [15] has as its target T9, ELF3 (Homo sapiens, UniProt P78545 1-371).
T9 sequence: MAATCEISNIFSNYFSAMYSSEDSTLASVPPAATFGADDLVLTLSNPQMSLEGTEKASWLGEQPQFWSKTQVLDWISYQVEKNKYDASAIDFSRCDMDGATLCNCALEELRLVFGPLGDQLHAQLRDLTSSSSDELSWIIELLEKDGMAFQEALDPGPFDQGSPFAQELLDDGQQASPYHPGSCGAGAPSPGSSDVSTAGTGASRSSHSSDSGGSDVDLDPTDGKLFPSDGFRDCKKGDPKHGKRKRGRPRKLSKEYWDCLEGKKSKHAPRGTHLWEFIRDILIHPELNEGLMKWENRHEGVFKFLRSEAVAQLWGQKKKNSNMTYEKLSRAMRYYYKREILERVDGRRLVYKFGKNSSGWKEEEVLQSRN
The note with it: protein: recombinant; tags: N-terminal GST; dsDNA, one strand shown. In a few lines: as §1

The target in assay [16] is ETV1 (Homo sapiens, UniProt P50549 1-477). Particulars: protein: recombinant; tags: N-terminal GST; dsDNA, one strand shown. In a few lines: as §1
Sequence of ETV1 (P50549 whole entry): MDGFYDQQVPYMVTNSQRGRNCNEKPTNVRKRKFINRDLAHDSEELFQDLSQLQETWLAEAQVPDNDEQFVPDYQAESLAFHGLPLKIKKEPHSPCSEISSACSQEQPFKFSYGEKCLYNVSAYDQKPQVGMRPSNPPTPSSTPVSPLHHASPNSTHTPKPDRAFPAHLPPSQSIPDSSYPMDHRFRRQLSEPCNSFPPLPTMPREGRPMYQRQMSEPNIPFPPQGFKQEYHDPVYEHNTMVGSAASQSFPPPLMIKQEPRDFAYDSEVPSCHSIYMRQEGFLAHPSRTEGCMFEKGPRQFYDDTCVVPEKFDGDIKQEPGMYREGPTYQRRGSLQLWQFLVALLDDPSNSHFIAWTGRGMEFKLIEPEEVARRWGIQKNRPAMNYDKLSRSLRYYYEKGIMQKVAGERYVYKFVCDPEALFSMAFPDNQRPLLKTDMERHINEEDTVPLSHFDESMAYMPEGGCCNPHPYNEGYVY

Sequence of ELF4 (Q99607 whole entry): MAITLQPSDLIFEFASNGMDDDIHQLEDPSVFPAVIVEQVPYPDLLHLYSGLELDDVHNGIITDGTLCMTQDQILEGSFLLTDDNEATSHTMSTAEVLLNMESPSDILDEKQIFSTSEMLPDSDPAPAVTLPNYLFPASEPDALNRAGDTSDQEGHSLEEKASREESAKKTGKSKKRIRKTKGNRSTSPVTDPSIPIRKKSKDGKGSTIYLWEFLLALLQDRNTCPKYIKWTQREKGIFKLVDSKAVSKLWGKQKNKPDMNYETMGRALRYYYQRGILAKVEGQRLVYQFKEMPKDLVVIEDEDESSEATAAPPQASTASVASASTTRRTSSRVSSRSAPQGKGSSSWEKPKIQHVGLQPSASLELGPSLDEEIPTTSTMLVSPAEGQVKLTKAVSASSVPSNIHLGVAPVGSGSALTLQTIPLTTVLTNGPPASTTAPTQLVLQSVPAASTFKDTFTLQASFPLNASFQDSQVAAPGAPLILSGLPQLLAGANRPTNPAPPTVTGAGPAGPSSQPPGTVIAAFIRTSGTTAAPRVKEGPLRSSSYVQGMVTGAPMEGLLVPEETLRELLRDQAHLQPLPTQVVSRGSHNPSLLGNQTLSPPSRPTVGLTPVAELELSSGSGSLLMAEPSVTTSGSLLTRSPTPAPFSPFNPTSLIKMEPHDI
Sequence of HSF1 (Q00613 whole entry): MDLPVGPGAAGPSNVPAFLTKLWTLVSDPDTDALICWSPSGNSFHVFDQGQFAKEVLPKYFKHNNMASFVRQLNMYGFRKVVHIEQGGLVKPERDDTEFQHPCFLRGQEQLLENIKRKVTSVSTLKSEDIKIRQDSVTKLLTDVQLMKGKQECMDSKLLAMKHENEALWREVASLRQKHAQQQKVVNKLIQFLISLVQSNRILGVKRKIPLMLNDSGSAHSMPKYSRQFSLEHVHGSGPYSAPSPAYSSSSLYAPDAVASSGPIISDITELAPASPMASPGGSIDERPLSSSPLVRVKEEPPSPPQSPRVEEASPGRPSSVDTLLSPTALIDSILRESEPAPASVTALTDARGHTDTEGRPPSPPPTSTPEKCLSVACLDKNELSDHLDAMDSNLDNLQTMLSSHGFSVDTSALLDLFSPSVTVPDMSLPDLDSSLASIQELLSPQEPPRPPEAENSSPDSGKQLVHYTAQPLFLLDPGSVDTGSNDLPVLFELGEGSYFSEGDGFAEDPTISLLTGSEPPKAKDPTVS
Sequence of ETV5 (P41161 whole entry): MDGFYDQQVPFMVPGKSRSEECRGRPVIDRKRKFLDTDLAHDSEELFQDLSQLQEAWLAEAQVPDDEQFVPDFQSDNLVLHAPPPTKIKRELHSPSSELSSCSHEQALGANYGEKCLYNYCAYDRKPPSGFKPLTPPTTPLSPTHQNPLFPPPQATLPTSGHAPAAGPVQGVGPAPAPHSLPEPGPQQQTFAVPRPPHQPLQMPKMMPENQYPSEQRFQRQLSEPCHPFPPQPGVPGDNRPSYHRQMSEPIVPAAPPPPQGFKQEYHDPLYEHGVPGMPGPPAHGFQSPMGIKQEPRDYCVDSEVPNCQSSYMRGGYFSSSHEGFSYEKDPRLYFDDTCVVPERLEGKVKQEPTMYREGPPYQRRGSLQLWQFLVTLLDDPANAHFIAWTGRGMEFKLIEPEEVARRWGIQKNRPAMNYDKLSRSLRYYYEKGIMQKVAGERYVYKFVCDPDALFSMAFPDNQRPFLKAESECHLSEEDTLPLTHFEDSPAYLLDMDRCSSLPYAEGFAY
Sequence of SPIB (Q01892 whole entry): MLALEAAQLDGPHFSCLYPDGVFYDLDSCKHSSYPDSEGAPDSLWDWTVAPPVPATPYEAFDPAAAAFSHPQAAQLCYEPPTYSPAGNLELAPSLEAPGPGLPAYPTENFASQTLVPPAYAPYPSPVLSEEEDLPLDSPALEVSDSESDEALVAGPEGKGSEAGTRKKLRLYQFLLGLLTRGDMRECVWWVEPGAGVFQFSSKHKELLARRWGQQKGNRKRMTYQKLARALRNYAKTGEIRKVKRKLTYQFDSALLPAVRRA
Sequence of ELF1 (P32519 whole entry): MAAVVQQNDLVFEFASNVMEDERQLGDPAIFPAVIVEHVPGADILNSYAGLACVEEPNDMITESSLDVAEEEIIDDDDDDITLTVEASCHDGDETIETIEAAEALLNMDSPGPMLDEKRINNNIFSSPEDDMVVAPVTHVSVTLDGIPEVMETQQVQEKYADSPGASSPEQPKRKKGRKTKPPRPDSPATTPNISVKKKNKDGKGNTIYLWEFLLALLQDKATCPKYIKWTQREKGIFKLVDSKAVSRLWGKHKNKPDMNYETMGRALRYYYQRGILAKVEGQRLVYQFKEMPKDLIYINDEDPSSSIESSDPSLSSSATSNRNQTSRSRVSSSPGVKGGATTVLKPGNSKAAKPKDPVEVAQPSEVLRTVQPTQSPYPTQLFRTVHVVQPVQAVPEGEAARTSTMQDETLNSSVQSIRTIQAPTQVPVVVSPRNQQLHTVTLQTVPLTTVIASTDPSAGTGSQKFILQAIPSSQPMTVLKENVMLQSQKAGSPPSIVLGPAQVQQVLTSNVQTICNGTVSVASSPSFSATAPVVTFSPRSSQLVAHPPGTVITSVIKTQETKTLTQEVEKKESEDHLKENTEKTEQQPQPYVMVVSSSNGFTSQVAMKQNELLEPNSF

Turning to GCTCTG, the binding signal in [1] was 1.18 fold enrichment (6-mer frequency, TF over GST control); in assay [2] it was 1.26 fold enrichment (6-mer frequency, TF over GST control); in [3] it was 1.03 fold enrichment (6-mer frequency, TF over GST control); in assay [4], 1.01 fold enrichment (6-mer frequency, TF over GST control); in [5], 1.08 fold enrichment (6-mer frequency, TF over GST control); in assay [6] it was 1.15 fold enrichment (6-mer frequency, TF over GST control). Also, the binding signal in [7] is 1.11 fold enrichment (6-mer frequency, TF over GST control); in assay [8] it was 1.1 fold enrichment (6-mer frequency, TF over GST control); in assay [9] it was 1.25 fold enrichment (6-mer frequency, TF over GST control); in [10], 1.15 fold enrichment (6-mer frequency, TF over GST control); in [11] it was 1.08 fold enrichment (6-mer frequency, TF over GST control); in assay [12], 1.18 fold enrichment (6-mer frequency, TF over GST control). The binding signal was 1.17 fold enrichment (6-mer frequency, TF over GST control) in assay [13]; 1 fold enrichment (6-mer frequency, TF over GST control) in assay [14]; 1.04 fold enrichment (6-mer frequency, TF over GST control) in [15]; 1.28 fold enrichment (6-mer frequency, TF over GST control) in assay [16].
